Reference: the supplement of paper PMC6555819

tested on: PPARa:RXRa (NR concentration 270 nM, RXRa partner concentration 90 nM); assay: PBM binding z-score (relative to random genomic background probes); higher = stronger binding; sequences stand for … in GC…GCGATTGACAGCGTAGAATGAAGG
Experimental: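 Protein-binding microarray (Agilent 4x180K custom design, double-stranded 60-nt probes: 5' GC cap, 34-nt variable region, 24-nt constant primer region; full probe sequence given). Purified or IVT nuclear receptor:RXRα heterodimers (3:1 NR:RXRα, mostly 270:90 nM) or homodimers were incubated for 1 h in PBS with 2% milk and no ligand, then detected with Alexa488 antibodies. Fluorescence from o1-orientation probes (~5 replicates averaged) was converted to z-scores against 500 random hg19 background probes. Variable regions are seed direct-repeat (DR0–DR5) sites, all their single-nucleotide variants and half-site ablations.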

| Sequence | PBM binding z-score |
| --- | --- |
| AGAATGAGGTCATTAAGATCAGGGAATTGCGGTC | 6.05 |
| TAGCCTAGGTCATACAGGGGCCAGTATAGAAAGC | 3.72 |
| TGTCAACGTTCAAAGGTAACGTAAGTATCCACAC | 1.49 |
| TCGTGTAGGTTACGGGGGCATTCAGGGATGAAGA | 4.58 |
| CCTTACGGGTCACGTGGTTATAGCACGACGAGCG | 5.88 |
| AGAATGAGGTCAAGATCAGGGAAACAGAATACAT | 6.42 |
| CGTCAAAGTTCAACTAAGGTTACGTAAAGCACGC | 5.63 |
| ATCGAAAGGTCGACGCGGTGAGTATACACCGTTT | 3.97 |
| CCTTACGGGTCACTCCAGGTTATATCATCGGAGT | 4.5 |
| ACTTACGGCTCAACGAGGTTATAGCACGCGTATA | 0.734 |
| ATATGTAGGTTAGGGGTCATTCAGGTTGGTTCGC | 6.51 |
| CGTCAAAGATCAAGGTAACGTAACAGAAAGCAGC | 0.962 |
| CAAACCAGGTCAAGAGGTCAAAGTCCGCTTCCCG | 6.68 |
| TAGCCTAGGTCATGCGGGCCAATATAGTGTCGGC | 3.53 |
| TCGAGTAGGTCACGGGGGCATTCAGGGATGAAGA | 6.09 |
| CGAACAAGGTCATTGACAGGACAGTGAATAGTAA | 5.93 |
| TAGCCTAGGTTATGGGCCAGTATACCACGCGAAC | 0.542 |
| ATATGTAGGTTAGCTGAGGTCATTCAGACTAGGC | 4.55 |
| AGAATGAGGTCATACGTAGATCAGGGAAGAAAGT | 6.29 |
| AGAATGGGGTTATACGTAGATCAGGGAAGAAAGT | 5.16 |

| Sequence | PBM binding z-score |
| --- | --- |
| ATTTGTAGGTTACATCCGGGTCATTCAGGCTATG | 4.12 |
| CCTGCGAGGTCATGGTCAGCTAATCTACAGTATG | 5.87 |
| CGTCCAAGGTCATAGAGGTCAGTGAATGCCGAGT | 5.85 |
| CTATGTAGGTTAAGGGAGTCATTCAGTTTGAAAG | 3.21 |
| CGTCCAAGGTTAAGGTCAGTGAAAGAGACTCGAA | 3.78 |
| CCTTACGGGTAACGAGGTTATAGCACGACGAGCG | 1.62 |
| CAAAATAGGTCACGAAAGGTCAAAGTCGAATGAC | 6.79 |
| CCGAGTAGGTTACGAGGGGTCATTCAGTGCGAAT | 5.09 |
| ACTTACGGGTCTACGAGGTTATAGCACGCGTATA | 1.2 |
| CGAACTAGGTCGAGGACAGTGAATCTCCGCACGC | 1.75 |
| TCTAGTTGGTCACGGAGGTCCCACACGACGGGTA | 0.66 |
| ATATGTAGGTTATCTGGGGTCATTCAGACTAGGC | 5.4 |
| AGAATGAGGTTAAACGTAGATCAGGGAAGAAAGT | 4.4 |
| CGTCCAAGGTCACGGTCAGTGAAAGAGACTCGAA | 6.27 |
| TATAAAGGGTCAAAGGCCAGAGTACGAATGTCGA | 6.43 |
| TAGCCTAGGTCACATCGGGCCAGTATACGCTATA | 3.16 |
| GTTACAGGGTCAAGGCCAGAGTACGCGTATTGAT | 5.59 |
| CCTACTGGGCCAAAAAGTTCATTGATGCCGATAA | 1.72 |
| CGTCCAAAGTCAAAGGTCAGTGAAGAGATGACGG | 5.06 |
| TAGCCTAGGTCATTCAGGGGCAAGTATAGAAAGC | 3.84 |
